From PubChem
HT1080NT lethal – kills 2HG-producing HT-1080-NT fibrosarcoma cells; HT-1080-NT fibrosarcoma viability, CellTiter-Glo ATP luminescence, 48 h; Potency, µM (highest dose often 46.1 µM), usual class: cytotoxic; 1.6% of 360,000 active; AID 686970;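 note: NT is the 2HG producing partner of a matched IDH1 knockdown line; nearly all actives have a fitted effect of over 55% in size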
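Toxicity toward the 2HG-producing NT line was scored as %Activity, normalised to DMSO and no-cell wells, from CellTiter-Glo luminescence after 48 hours' treatment.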
DT40 TDP1 no CPT – qHTS for Inhibitors of human tyrosyl-DNA phosphodiesterase 1 (TDP1): qHTS in cells in absence of CPT; Potency, µM (top dose mostly 46.2 µM), most hits filed as inhibitors; AID 686978, 2013; DT40 Tdp1-/- hTDP1 cells, no CPT, ATP luminescence, 48 h; 15% of 420,000 active; note: nearly all actives have a fitted effect of over 55% in size
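Readout: luminescence from CellTiter-Glo after 30 min in the dark at RT. Cells: DT40 Tdp1-/- with stable hTDP1, 400/well. Exposure: compounds alone, ≥48 hr, 37 °C.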
DT40 TDP1 CPT – growth inhibition of DT40 Tdp1-/-;hTDP1 cells with camptothecin (screen for TDP1 inhibitors). chicken DT40 Tdp1-/-;hTDP1 cells + 20 nM CPT, ATP luminescence, 48 h. Potency, µM (titrated, usually from 46.2 µM), hits mostly inhibitors. 12% of 420,000 active; note: nearly all actives have a fitted effect of over 55% in size
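Chicken DT40 Tdp1-/- cells complemented with human TDP1, 400 cells/well, exposed to compounds plus 20 nM camptothecin for at least 48 h at 37 C; viability read as ATP content by CellTiter-Glo luminescence.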
KB-V1 MDR tox – kills drug-selected multidrug resistant KB-V1 cells; KB-V1 MDR cells viability, CellTiter-Glo, 72 h; Potency, µM (series often up to 46.1 µM), most hits filed as cytotoxic; 3.4% of 400,000 active; AID 1347076; note: nearly all actives have a fitted effect of over 60% in size
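Luminescent ATP read-out (CellTiter-Glo, 10 min) measures survival of drug-selected KB-V1 MDR cells after 72 h, 37 degrees C compound exposure. Medium: phenol-red-free DMEM, 10% FBS. Values from fitted concentration-response curves.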
HT1080 IDH1KD tx – kills HT-1080 cells with IDH1 knockdown. HT-1080 IDH1 knockdown viability, ATP luminescence, 48 h. Potency, µM (doses to about 46.1 µM), most hits filed as cytotoxic. 2% of 360,000 active. AID 686971
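Knockdown cells (IDH1KD HT-1080) received compounds 2 h after plating at 750 cells/well and were kept 48 h at 37 °C in 5% FBS RPMI. A CellTiter-Glo luminescence read gave % activity for curve fitting.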
KB-3-1 tox – kills parental KB-3-1 adenocarcinoma cells; AID 1347075; KB-3-1 viability, CellTiter-Glo ATP luminescence, 72 h; 1.4% of 400,000 active; Potency, µM (titrated, usually from 46.1 µM), usual class: cytotoxic; note: nearly all actives have a fitted effect of over 60% in size
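Using CellTiter-Glo luminescence, growth of non-resistant KB-3-1 adenocarcinoma cells is assessed 72 h after pin-tool compound addition at 37 °C. Normalized responses across the concentration series yield fitted curves.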
Each line names hits and unclear results; the compound was inactive in the other large screens; ! = not active in a repeat. An excerpt weighted towards active compounds, which were near 19% of everything screened. Calls come from the whole dose curve; as a rule, active = well fitted curve in the direction sought with a large enough effect; inconclusive = small, poorly fitted or top-dose-only effect, or another doubt; inactive = no such curve, though single readings can be large; an effect the other way counts as inactive or inconclusive.

Cc1ccc(S(=O)(=O)N2CCN(Cc3noc(CCC(=O)N4CCCCC4)n3)CC2)c(C)c1	DT40 TDP1 no CPT inconclusive (no result: HT1080NT lethal, HT1080 IDH1KD tx)
O=C1CCCC2=C1C1(CCCC1)N=C(Nc1nc3ccccc3n1Cc1ccccc1)N2	none (no result: HT1080NT lethal, DT40 TDP1 no CPT, DT40 TDP1 CPT, HT1080 IDH1KD tx)
CCN(CC)C(=O)CSc1nc(O)c(Cc2ccccc2)c(=O)n1-c1ccc(C)cc1	DT40 TDP1 no CPT 13µM, DT40 TDP1 CPT inconclusive
O=C(COC(=O)COc1ccccc1)NCc1ccco1	none
CCN(C(=O)CSc1ncccc1C(=O)OC(C)C)c1cccc(C)c1	DT40 TDP1 no CPT inconclusive, DT40 TDP1 CPT 20.6µM, HT1080 IDH1KD tx inconclusive
CCCc1ccc2oc(C(=O)N(C)CCn3ccnc3C)c(C)c2c1	DT40 TDP1 no CPT 13µM, DT40 TDP1 CPT 21µM, KB-V1 MDR tox inconclusive
COc1ccc(NC(=O)c2sc3nc(N4CCOCC4)c4c(c3c2N)CC(C)(C)OC4)cc1	KB-V1 MDR tox inconclusive
S=C(Nc1ccccc1)Nc1cccc(Cl)c1Cl	none
Cc1cccc(N=C2NC(=O)/C(=C/C=C/c3ccco3)S2)c1	DT40 TDP1 no CPT 23µM, DT40 TDP1 CPT 13µM, KB-V1 MDR tox inconclusive, KB-3-1 tox inconclusive
CN1CCN(c2ccc3c(c2)OC[C@@H](Cc2ccccc2)NS3(=O)=O)CC1	DT40 TDP1 no CPT inconclusive
COc1ccc(OCCCC(=O)OC(C)C(=O)Nc2ccc(S(N)(=O)=O)cc2)cc1 (configuration not stated)	none
C[C@@H]1CCCN1[C@H]1CS(=O)(=O)N[C@@H]1COCc1ccccc1	none
O=C(NN=Cc1ccc(N2CCOCC2)s1)c1ccc([N+](=O)[O-])cc1	DT40 TDP1 no CPT 18µM, DT40 TDP1 CPT inconclusive, KB-V1 MDR tox inconclusive, KB-3-1 tox inconclusive
O=S1(=O)CCC(N=Nc2c(O)n(Cc3ccccc3)c3ccccc23)C1 (configuration not stated)	DT40 TDP1 no CPT inconclusive, DT40 TDP1 CPT 20.6µM, KB-V1 MDR tox inconclusive
CCOc1ccc(N(Cc2cc3cc(C)ccc3[nH]c2=O)C(=O)c2cccc(Cl)c2)cc1	DT40 TDP1 no CPT inconclusive, DT40 TDP1 CPT 9.2µM (no result: HT1080NT lethal, HT1080 IDH1KD tx)
O=C(Nc1cccc(F)c1)N1CCC2(CC1)CCN(C(=O)c1cccc(F)c1)CC2	DT40 TDP1 no CPT 21µM (no result: HT1080NT lethal, KB-V1 MDR tox, HT1080 IDH1KD tx, KB-3-1 tox)
c1ccc2c(c1)C1=NCCN1c1ccccc1-2	HT1080NT lethal inconclusive, DT40 TDP1 no CPT 2.3µM, DT40 TDP1 CPT 2.9µM, KB-V1 MDR tox 12µM, HT1080 IDH1KD tx 16µM, KB-3-1 tox inconclusive
COc1cc(/C=C2/C(=O)CNC2=O)ccc1O	none
Cc1ccc(NC(=O)c2c(N3CCCC3=O)c3cc(C)ccc3n2C)c(C)c1	none (no result: HT1080NT lethal, DT40 TDP1 no CPT, DT40 TDP1 CPT, HT1080 IDH1KD tx)
CCC(C)NC(=O)C1CC(=O)N(CCc2ccc(F)cc2)C1 (configuration not stated)	none
CCOc1cccc(-c2nc3ccccc3c(=O)o2)c1	DT40 TDP1 no CPT inconclusive, DT40 TDP1 CPT inconclusive (no result: HT1080NT lethal, HT1080 IDH1KD tx)
CCOc1ccc(NS(=O)(=O)c2ccc(C(=O)NC3CCC(O)CC3)cc2)cc1 (configuration not stated)	none
Cc1ccc(-c2nnn(CC(=O)N(c3cccc(F)c3)C(C(=O)NC3CCCC3)c3ccco3)n2)o1 (configuration not stated)	HT1080NT lethal inconclusive, DT40 TDP1 no CPT 16.4µM, DT40 TDP1 CPT 20.6µM, HT1080 IDH1KD tx 2.82µM
COc1ccc(C2Nc3ccccc3C(=O)N2c2ccccc2)cc1CSc1ccccn1 (configuration not stated)	DT40 TDP1 no CPT inconclusive, DT40 TDP1 CPT inconclusive, KB-V1 MDR tox 4.11µM
CCc1ccc(S(=O)(=O)N2CC(=O)Nc3ccccc32)cc1	none
O=C(CCl)N(c1ccccc1)C1CCCCC1	HT1080NT lethal 5.2µM, DT40 TDP1 no CPT 2.9µM, DT40 TDP1 CPT 2.6µM, KB-V1 MDR tox inconclusive, HT1080 IDH1KD tx 3.3µM
O=C1CSC(=S)N1/N=C/c1cccnc1	DT40 TDP1 no CPT inconclusive, DT40 TDP1 CPT 14.6µM
OC(CN1CCN(Cc2ccccc2)CC1)c1ccccc1 (configuration not stated)	none
Cc1nc([N+](=O)[O-])c(Sc2nc3ccccc3[nH]2)n1Cc1ccccc1	DT40 TDP1 no CPT 12µM, DT40 TDP1 CPT 8.2µM
CCN(CC)c1ccc(/C=N/NC(=O)c2cnccn2)cc1	HT1080NT lethal 5.17µM, DT40 TDP1 no CPT 1.64µM, DT40 TDP1 CPT 1.3µM, HT1080 IDH1KD tx 3.66µM, KB-3-1 tox inconclusive
COc1ccc(C(O)C(CN2CCOCC2)c2ccccc2)cc1 (configuration not stated)	none
Cc1nnc2c3ccccc3c(-c3ccccc3)nn12	DT40 TDP1 no CPT inconclusive, DT40 TDP1 CPT inconclusive
O=C(NC(c1ccc(Cl)cc1)c1cccnc1)C1CCN(CCOc2ccc(Cl)cc2Cl)CC1 (configuration not stated)	HT1080NT lethal 18.4µM, DT40 TDP1 no CPT inconclusive, DT40 TDP1 CPT inconclusive, HT1080 IDH1KD tx 18.4µM
COc1cccc(NC(=O)CN(C)C(=O)c2ccc(S(=O)(=O)Nc3ccccc3F)cc2)c1	none
O=C1NC(=Nc2ccc(O)cc2)S/C1=C/c1ccco1	HT1080NT lethal inconclusive, DT40 TDP1 no CPT 18µM, DT40 TDP1 CPT inconclusive, KB-V1 MDR tox 8.2µM, HT1080 IDH1KD tx inconclusive, KB-3-1 tox inconclusive
CN(C)c1ccnc2sc(C(=O)NCc3ccccc3)c(N)c12	HT1080NT lethal inconclusive, DT40 TDP1 no CPT inconclusive, DT40 TDP1 CPT 16µM
COc1c(O)ccc(/C=C(\C#N)c2nc3ccccc3[nH]2)c1[N+](=O)[O-]	DT40 TDP1 no CPT inconclusive
COc1cc(C2c3c(-c4ccccc4O)n[nH]c3C(=O)N2CCO)ccc1OCC(C)C (configuration not stated)	DT40 TDP1 no CPT inconclusive, DT40 TDP1 CPT inconclusive (no result: HT1080NT lethal, HT1080 IDH1KD tx)
Cc1ccc(OCCN(C)C(=O)C2CCC(=O)N(CCCN3CCCC3=O)C2)cc1 (configuration not stated)	KB-V1 MDR tox inconclusive
Cc1ccc2[nH]c3c(NCc4ccco4)ncnc3c2c1	DT40 TDP1 no CPT 18µM, DT40 TDP1 CPT 23µM, KB-V1 MDR tox 18µM, KB-3-1 tox 13µM
CSc1ncccc1C(=O)OCC(=O)N(C)c1c(N)n(Cc2ccccc2)c(=O)[nH]c1=O	none
